Screening data (PubChem)
Only a selection was taken, and hits are over-represented in it overall.
Lassa entry inh = qHTS for Inhibitors of binding or entry into cells for Lassa Virus; Lassa virus pseudotype entry inhibition, cell reporter; Potency, µM (highest dose often 37.9 µM), for inactives: top-dose activity change, negative = inhibition, hits mostly inhibitors; hit rate 1.2% among 300,000; AID 540256, 2011; calls by dose curve; tested in HEK293 cells; further: potency means the concentration at half of the fitted maximal effect; on the % scale 0 is the no-effect control and ±100 the full control effect; nearly all actives have a fitted effect of over 50% in size
Shiga toxin inh = A qHTS for Small Molecule Inhibitors of Shiga Toxin | hit rate 9.2% among 290,000 | inhibition, % at 38.7 µM | Vero cells, Shiga toxin protein synthesis inhibition reporter; in the data active means inhibition mostly above about 28%, no sharp cut-off; inactive means mostly below about 43%; further: 0% is about no effect
Cycloheximide cs = Cycloheximide Counterscreen for Small Molecule Inhibitors of Shiga Toxin; cell reporter, cycloheximide protein synthesis inhibition counterscreen; max response, %; hit rate 12% among 300,000; in the data active means max response mostly above about 13%, no sharp cut-off; inactive means mostly below about 14%; further: read at 38.3 µM for the half of the compounds with a filed dose; 0% is about no effect
VACV Venus inh = qHTS for Stage-Specific Inhibitors of Vaccinia Orthopoxvirus: Venus Reporter Primary qHTS | hit rate 0.46% among 330,000 | Vaccinia virus Venus reporter expression, fluorescence | Potency, µM (top dose mostly 36.5 µM), inactives show at the highest dose activity change, negative = inhibition, actives largely listed as inhibitors | AID 720580, 2013; calls by dose curve; tested in A549 cells; further: potency means the concentration at half of the fitted maximal effect; on the % scale 0 is the no-effect control and ±100 the full control effect; nearly all actives have a fitted effect of over 30% in size
MARV entry inh = qHTS for inhibitors of binding or entry into cells for Marburg Virus | Marburg virus pseudotyped entry inhibition, cell reporter | Potency, µM (highest dose often 37.8 µM), inactives show at the top dose activity change, negative = inhibition, most hits filed as inhibitors | hit rate 1.8% among 300,000 | AID 540276, 2011; calls by dose curve; tested in HEK293 cells; further: potency means the concentration at half of the fitted maximal effect; on the % scale 0 is the no-effect control and ±100 the full control effect
Vaccinia mCherry = qHTS for Stage-Specific Inhibitors of Vaccinia Orthopoxvirus: mCherry Reporter Primary qHTS; Vaccinia virus mCherry reporter infection, fluorescence; Potency, µM (doses to about 36.5 µM), inactives show top-dose activity change, negative = inhibition, usual class: inhibitors; hit rate 0.63% among 310,000; calls by dose curve; tested in A549 cells; further: potency means the concentration at half of the fitted maximal effect; on the % scale 0 is the no-effect control and ±100 the full control effect; nearly all actives have a fitted effect of over 35% in size
* = called active by the depositor; i = inactive; ? = inconclusive; nt = not tested or not shown; [ ] = dose if it differs, or a comment.

SMILES	Lassa entry inh	Shiga toxin inh	Cycloheximide cs	VACV Venus inh	MARV entry inh	Vaccinia mCherry
Cc1cccc(-n2nnnc2SCn2nnc3ccccc3c2=O)c1	2%	53	23*	nt	3%	nt
CC(C)c1ccc(NC(=O)[C@H](Cc2c[nH]c3ccccc23)NC(=O)[C@@H]2Cc3ccccc3CN2)cc1	nt	27	24*	20%	nt	?
CCCOc1ccc(C(=O)NCC(c2cccs2)N(C)C)cc1 (stereo not given)	-2%	57	20*	nt	?	nt
CC(C)CNC(=O)C1=CC(c2ccc3c(c2)OCO3)=NS(=O)(=O)N1C	-16%[46.1 µM]	nt	nt	2%	1%[46.1 µM]	3%
Cc1ccc(NC(=O)Nc2cccc3ccccc23)cc1	nt	-10	9	nt	nt	nt
COc1ccc(OC)c(CCNC(=O)c2sc3nc4n(c(=O)c3c2C)CCCC4)c1	2%[46.1 µM]	nt	nt	-14%	nt	-4%
Fc1ccc(-c2ncc3ccccn23)cc1	21%	33	33*	-8%	12%	i
CCC(=O)N1CCc2cc(Br)cc(S(=O)(=O)N3CCC(C(=O)Nc4ccccc4CC)CC3)c21	15%[46.1 µM]	nt	nt	-16%	-1%[46.1 µM]	-11%
CC(=O)Nc1ccc(Oc2cc(N)cc([N+](=O)[O-])c2)cc1	nt	37	8	-13%	nt	-15%
CSc1ccccc1OCc1cc(C(=O)NCCc2nc(C)cc(C)n2)no1	nt	43*	24*	nt	nt	nt
Cc1ccc(NC(=O)COC(=O)CSC(=S)N2CCOCC2)cc1	16%	42	27*	nt	3%	nt
COCc1cc(=O)[nH]c(/N=C(\N)Nc2c(F)cccc2F)n1	15%	-10	-2	-10%[7.34 µM]	7%[46.1 µM]	i[7.34 µM]
O=C(NCc1ccc2c(c1)OCO2)c1ccccc1	?	-2	6	-21%	24%[46.1 µM]	-11%
Oc1ccc(Br)cc1-c1ccnn1-c1ccccc1	-9%	-14	5	?	8.9µM*	?
Cc1cc(=O)oc2cc(OC(C)C(=O)N3CCCc4ccccc43)ccc12 (stereo not given)	1%	60	24*	-20%	?	nt
Cc1cc(=O)oc2cc(OCC(=O)NC3CCCCC3)c(Cl)cc12	15%[46.1 µM]	nt	nt	0%	-3%[46.1 µM]	-9%
O=c1oc(Nc2cccc(F)c2)nc2ccccc12	-15%	105*	18*	-12%	-14%	nt
Clc1ccc2[nH]c(-c3ccccc3)cc2c1	?	70*	46*	-27%	-20%	nt
COc1ccc(NC(=O)c2ccc3c(=O)n4nc(Nc5ccccc5C)sc4nc3c2)cc1Cl	-7%[46.1 µM]	nt	nt	?	nt	?
COc1ccc2c(c1)C(=O)[C@H](O)[C@@H](c1ccc(OC)c(Br)c1)O2	?	54	19*	-11%	-44%	?
O=C(Nc1ccc(Cl)cc1N1CCOCC1)C1CCCCC1	-1%[46.1 µM]	-6	3	-15%	5%[46.1 µM]	-13%
CC1CCc2c(sc3nc(C4CC4)nc(N4CCN(C(=O)c5ccco5)CC4)c23)C1 (stereo not given)	?	nt	nt	?	?	14µM*
CCOc1ccc(-c2nc(CSCC(=O)NC3CC3)c(C)o2)cc1	nt	2	22*	nt	nt	nt
Cc1ccc(-n2ncc3c(NCc4ccccn4)ncnc32)c(C)c1	7%	11	10	-19%	?	-8%
COc1ccc(NC(=O)CSC2=Nc3ccccc3C3=NC(CC(=O)NCc4ccco4)C(=O)N23)cc1 (stereo not given)	5%[46.1 µM]	nt	nt	-15%	nt	-13%
SMILES	Lassa entry inh	Shiga toxin inh	Cycloheximide cs	VACV Venus inh	MARV entry inh	Vaccinia mCherry
CCn1c(=O)c2sccc2n2c(CCCC(=O)N3CCN(c4cccc(Cl)c4)CC3)nnc12	?	nt	nt	-3%	nt	-8%
O=C(/C=C/c1ccc(F)cc1)Nc1ccc2[nH]c(=O)[nH]c2c1	1%[46.1 µM]	9	1	0%	-14%[46.1 µM]	-22%
Nc1ccc(SCc2nc3cccc4c3n2CCC4)cc1	nt	55*	25*	-16%	nt	i
CCCc1cc(C(=O)Nc2ccc(F)c(Cl)c2)no1	5%[46.1 µM]	94*	31*	7%	?	-10%
Cc1ccc(NC(=O)c2ccc(NC(=O)N3CCSc4ncccc43)cc2)c(Cl)c1	-7%[46.1 µM]	nt	nt	-13%	nt	-12%
CS(=O)(=O)c1ccc(C(=O)Nc2ccc(N3CCCCC3)cc2)c(Cl)c1	11%	-5	15	-15%	?	i
Cn1c(-c2ccc(F)cc2)cnc1NCc1ccc(C#N)cc1	-15%	-17	-2	nt	9%	nt
C=CCNC(=O)C1CCN(c2ccc(S(=O)(=O)N3CCOCC3)cc2[N+](=O)[O-])CC1	nt	-3	1	-5%	nt	i
Cn1c(O)c(Cc2ccc(OCc3ccccc3)cc2)c(=O)n(C)c1=O	nt	47	13	nt	nt	nt
Cn1nnnc1SCCNCc1ccccc1OCc1ccccc1F	-10%[46.1 µM]	nt	nt	-13%	?	-7%
O=C(NC1CCC(n2cc(C(=O)NC3CC3)nn2)CC1)C(=O)c1ccccc1 (stereo not given)	nt	nt	nt	-8%	nt	-12%
Cc1c(CCCl)c(Cl)n2c(nc3ccccc32)c1C#N	11µM*	nt	nt	?	5µM*	?
Cc1cccc(/C=N/NC(=O)Cc2ccc(Cl)cc2)c1O	nt	-7	-2	nt	nt	nt
Cc1ccc(NC(=O)c2nnn(-c3cc(C)cc(C)c3)c2N)cc1	2%	130*	38*	nt	?	nt
N#Cc1ccccc1S(=O)(=O)N1CCC(C(=O)Nc2cccc(C(=O)NC3CC3)c2)CC1	?	nt	nt	-11%	7%	-15%
Cc1ccc(C)c(/C=N/Nc2nc3ccccc3c(=O)n2O)c1	1%	34*	22*	-11%	-23%	-5%
N#Cc1cccn1-c1nccc(-c2cccs2)n1	1%[46.1 µM]	77*	29*	-8%	-18%[46.1 µM]	-10%
O=C(COc1ccccc1F)Nc1ccc2nc(SCCOc3ccccc3)sc2c1	-20%[46.1 µM]	nt	nt	-6%	-4%[46.1 µM]	i
O=C(CCCc1ccccc1)NC1CC(=O)N(c2ccc(Cl)cc2)C1 (stereo not given)	-3%[46.1 µM]	nt	nt	-11%	nt	-13%
O=C(Nc1ccc(-c2cnco2)cc1)c1ccccc1	19%[46.1 µM]	93*	47*	20%	13%[46.1 µM]	1%
COC(=O)c1cc(CNC(=O)c2ccc(N(C)C)cc2)cc(NC(=O)c2ccccc2Cl)c1	nt	nt	nt	0%	nt	-3%
Cc1cccc(-n2c(C)cc(C=C3C(=O)c4ccccc4C3=O)c2C)c1	-1%	41	21*	-13%	?	-12%
O=C(CCC1N=C2c3ccccc3N=C(SCc3ccc(F)cc3)N2C1=O)NCc1ccc(F)cc1 (stereo not given)	-3%[46.1 µM]	nt	nt	-27%	nt	?
COc1cccc(NC(=O)CN(C)C(=O)CNC(=O)c2ccc3ccccc3c2)c1	8%	nt	nt	-28%	-11%	i
CN(C)c1cccc(C(=O)NCc2ccccc2)c1	23%	59	34	-5%	?	i
COc1ccccc1NC(=O)Cc1c(C(=O)O)[nH]c2ccc(Cl)cc12	15%[46.1 µM]	nt	nt	-6%[7.34 µM]	nt	-4%[7.34 µM]
Cc1ccc2nc(NC(=O)COC(=O)CSc3nc(C)cc(C)n3)sc2c1	?	78*	41*	nt	13%	nt
